This is a sample that favours compounds with a hit; in the whole collection about 11% have one here.
IMPase Li cell – membrane-permeable IMPase blocker, potentiated with lithium | actives 0.35% (n = 210,000) | Potency, µM (series often up to 59.4 µM), for the others: top-dose activity, negative = IMPase inhibition, actives largely listed as inhibitors | CHO-M1 cells, IP1 TR-FRET (IP-One), carbachol + lithium | AID 1457; active means well fitted curve in the direction sought with a large enough effect; inconclusive means small, poorly fitted or top-dose-only effect, or another doubt; inactive means no such curve, though single readings can be large; an effect the other way counts as inactive or inconclusive;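 further: IP1 builds up when IMPase is blocked and the TR-FRET signal falls; potency means the concentration at half of the fitted maximal effect; plate controls were basal vehicle for no effect and high inhibitor control for full effect; nearly all actives have a fitted effect of over 50% in size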
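Steps: plate 2000 CHO-M1 cells per well and culture 16–30 h; add compound and lithium; incubate 30 min, 37C; add d2-IP1 tracer and Eu cryptate anti-IP1 antibody in lysis buffer; read after 10 min at room temperature.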
IMPase inh – cell-permeable inhibitors of inositol monophosphatase (IMPase); 120,000 tested, under 10 active; inhibition (IP1 accumulation), % at 46.1 µM; P97697; CHO-M1 cells, IP1 accumulation, HTRF TR-FRET ratio; active means well fitted curve in the direction sought with a large enough effect in the signal ratio, not every such curve was filed as active; inconclusive means small, poorly fitted or top-dose-only effect, or a change in a side signal; inactive means no such curve, though single readings can be large or run the other way; the % refers to the signal ratio;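 further: cells stimulated with carbachol in lithium chloride buffer; plate controls were DMSO basal wells for no effect and reference inhibitor wells for full effect; higher means more IMPase inhibition seen as more IP1 and lower FRET ratio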
Target sequence (P97697 whole entry, looked up): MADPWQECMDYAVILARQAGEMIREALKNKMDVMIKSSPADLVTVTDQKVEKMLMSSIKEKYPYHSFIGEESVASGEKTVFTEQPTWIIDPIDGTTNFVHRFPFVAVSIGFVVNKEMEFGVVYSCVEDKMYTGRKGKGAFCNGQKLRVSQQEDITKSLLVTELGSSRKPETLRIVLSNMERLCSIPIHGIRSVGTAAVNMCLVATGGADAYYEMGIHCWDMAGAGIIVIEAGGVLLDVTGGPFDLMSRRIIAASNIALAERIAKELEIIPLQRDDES
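CHO-M1, 2000 cells/well, cultured 16–30 h; cpd up to 46 uM; carbachol (50 uM solution, stimulation buffer w/ 50 mM LiCl, pH 7.4), 30 min 37C; IP-One TR-FRET, 10 min RT; Ex 320/Em 665, 620; Hill-fit AC50.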
PNC assembly inh – blocks assembly of the perinucleolar compartment; PC3M PTB-GFP, PNC prevalence imaging, 16 h; hits give low values; activity change (PNC), negative = inhibition, % at 10 µM; actives 3.1% (n = 140,000);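 active means readout at or below -70, meaning at least 70% loss of cells showing the perinucleolar compartment, a nuclear body marking cancer cells; inconclusive means readout between -30 and a set limit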;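 further: plate controls were DMSO wells for no effect and camptothecin positive control wells for full effect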
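PC3M cells stably expressing PTB-GFP, 750–1000 cells/well, treated 16 h at 37 °C with compound (23 nl of library stock), in duplicate. After paraformaldehyde fixation and Hoechst stain, imaged at 20x; PNC prevalence scored by image analysis.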
ALDH1A1 block – ALDH1A1 (human) enzyme inhibition | actives 7.3% (n = 220,000) | P00352 | Potency, µM (top dose mostly 75.3 µM), without a hit: top-dose activity, negative = inhibition, most hits filed as inhibitors | Purified ALDH1A1, NADH fluorescence, propionaldehyde substrate;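 further: potency means the concentration at half of the fitted maximal effect; plate controls were no enzyme wells and a reference inhibitor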
Target sequence (P00352 whole entry, looked up): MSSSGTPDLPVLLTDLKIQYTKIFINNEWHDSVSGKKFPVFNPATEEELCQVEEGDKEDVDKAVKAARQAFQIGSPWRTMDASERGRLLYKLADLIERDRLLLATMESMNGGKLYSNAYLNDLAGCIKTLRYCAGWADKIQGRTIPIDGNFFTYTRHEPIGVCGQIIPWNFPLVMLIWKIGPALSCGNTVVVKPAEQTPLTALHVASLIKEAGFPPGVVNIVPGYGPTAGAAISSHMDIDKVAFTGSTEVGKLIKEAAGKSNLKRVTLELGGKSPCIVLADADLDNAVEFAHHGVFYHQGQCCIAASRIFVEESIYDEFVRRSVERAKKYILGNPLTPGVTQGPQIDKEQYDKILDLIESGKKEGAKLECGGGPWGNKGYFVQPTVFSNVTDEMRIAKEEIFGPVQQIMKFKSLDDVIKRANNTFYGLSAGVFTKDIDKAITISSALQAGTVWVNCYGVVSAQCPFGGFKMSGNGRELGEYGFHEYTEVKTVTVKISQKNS
HPGD inh – inhibitors of human 15-hydroxyprostaglandin dehydrogenase (HPGD); actives 4.3% (n = 150,000); P15428; AID 894; purified HPGD, NADH fluorescence kinetic, PGE2 substrate; Potency, µM, without a hit: top-dose activity change, negative = inhibition, most hits filed as inhibitors; further: potency means the concentration at half of the fitted maximal effect
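20 nM HPGD preincubated 15 min at room temperature with compound in 50 mM Tris-HCl pH 8, 0.01% Tween 20. Started with 1 mM NAD+ and 30 uM prostaglandin E2; NADH fluorescence (360/450 nm) read 5 times over 30-s intervals, last minus first.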
ALOX12 inhib – inhibitors of human 12-lipoxygenase (ALOX12); purified 12-hLO, xylenol orange hydroperoxide absorbance; actives 0.12% (n = 150,000); AID 1452; P18054; Potency, µM (highest dose often 57.1 µM), without a hit: top-dose activity change, negative = inhibition, hits mostly inhibitors; active means well fitted curve in the direction sought with a large enough effect; inconclusive means small, poorly fitted or top-dose-only effect, or another doubt; inactive means no such curve, though single readings can be large; an effect the other way counts as inactive or inconclusive; further: potency means the concentration at half of the fitted maximal effect; nearly all actives have a fitted effect of over 55% in size
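Purified human 12hLO (150 nM), preincubated 15 min with compound, then 40 uM arachidonic acid for 30 min, room temperature, Hepes pH 7.0 with 0.01% Triton X-100. Hydroperoxide detected by ferrous iron/xylenol orange; 573/405 nm absorbance ratio gives reaction progress.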
The depositor's hits bear a star; ? = inconclusive; . = not tested or not shown; [ ] = remark or other dose. Unless noted, the call rests on the fitted dose curve; in most records, active means well fitted inhibition curve with a large enough effect (not every such curve was filed as active); inconclusive means small, poorly fitted or top-dose-only effect, or another doubt; inactive means no such curve, though single readings can be large or run the other way. Unless noted, on the % scale 0 is the no-effect control and ±100 the full control effect.

SMILES	IMPase Li cell	IMPase inh	PNC assembly inh	ALDH1A1 block	HPGD inh	ALOX12 inhib
Cc1ccc(CSc2nc3ccccc3c(=O)n2Cc2ccco2)cc1	14.3%	3.3	-10.5	-9.5%	-15.1%	5.4%
CCOC(=O)N1CCN(C(=O)C2CCN(Cc3cccc(OCc4ccccc4)c3)CC2)CC1	12.3%	.	54.3	14.1µM*	-7.1%	-2.9%
CN(C)c1ncc2nc(-c3ccc(F)cc3)c(=O)n(C3CC3)c2n1	?	.	.	?	?	-1.7%
C=C(C)COc1ccc(-c2ncncc2Oc2ccc(OC)cc2)c(O)c1	37.0%[38.3 µM]	?	14.7	20µM*	17.8µM*	-20.0%
O=C(CSc1nnnn1-c1ccccc1)CSc1nnnn1-c1ccccc1	-3.5%	1.6	10.0	3.16µM*	-16.3%	3.2%
CCOC(=O)c1nnn(-c2nonc2N)c1CN1CCc2ccccc2C1	5.6%	4.6	-83.2*	?	0.4%	-3.6%
COc1ccc(C(=O)N2CCC[C@@]3(CCN(c4cccc(-c5ccccc5)c4)C3)C2)cc1	22.4%	.	.	?	-23.5%	-29.7%
O=C(NC(=S)Nc1ccc(Cl)cc1)c1ccccc1	.	.	.	15µM*	.	.
O=C1C2C3C=CC(C4CC34)C2C(=O)N1/N=C/c1ccc([N+](=O)[O-])o1 (stereo unspecified)	-0.7%	.	.	3.16µM*	.	.
CCCCC1=CC2=C(c3ccco3)C(=O)C(C)(OC(=O)c3ccc(OC)cc3)C(=O)C2=CO1 (stereo unspecified)	0.9%	.	.	1.3%	-11.7%	-3.9%
Nc1nc(NCc2ccco2)nc(N2CCCC2)c1[N+](=O)[O-]	.	.	.	3.98µM*	.	.
O=C1NCCCC2c3c(cc(Br)c(O)c3Br)OC12N1CCOCC1 (stereo unspecified)	36.7%[38.3 µM]	21.1	-1.9	3.16µM*	31.6µM*	-4.7%
COc1ccc(-c2cn3c(C)c(C(=O)Nc4ccncc4)sc3n2)cc1	5.62µM*	?	?	?	?	2.6%
CC(C)C(=O)n1nc(-c2cccnc2)nc1NCc1cccs1	23.8%	.	.	?	.	.
COc1ccc(N2C(=O)CSC23C(=O)N2c4c(cccc43)C(C)=CC2(C)C)cc1 (stereo unspecified)	54.6%[38.3 µM]	9.2	56.4	-14.9%	-7.7%	6.5%
C/C(N)=C(/C#N)C(=O)CSc1nc2scc(-c3ccccc3)c2c(=O)n1C	15.3%	.	.	5.62µM*	.	.
Cc1ccc(-c2nnc(-c3cccc(Br)c3)o2)cc1	32.8%[38.3 µM]	-6.0	32.1	11.5%	-7.8%	-3.2%
COc1cccc(-n2c(COc3ccc(C)cc3)nnc2SCC(=O)O)c1	-8.2%[38.3 µM]	-3.4	51.4	-13.7%	25.1µM*	4.2%
c1ccc(CN2CC[C@@H](CNc3ncnc4ccccc34)C2)cc1	8.3%	.	.	8.7%[13.5 µM]	-0.3%	-2.2%[11.4 µM]
Cc1cc2n(n1)SC(Nc1cc(Cl)ccc1Cl)N2 (stereo unspecified)	3.8%	0.0	-100.0*	3.55µM*	-18.5%	?
CNc1ccnc(-c2ccccc2C)n1	-3.1%	.	.	-5.4%	.	.
CCc1nc2ccccc2n2c(-c3ccccc3)c3c(=O)n(C)c(=O)n(C)c3c12	.	2.3	.	.	.	.
C/C(=N\S(=O)(=O)c1ccc(C)cc1)Nc1cc(C(C)C)c(O)cc1C	11.0%	8.3	?	2.82µM*	-6.2%	-6.3%
Cc1ccccc1OCCCC(=O)NCc1ccco1	1.7%[38.3 µM]	-0.9	14.7	3.8%	25.1µM*	-9.8%
O=c1[nH]c(-c2ccccc2O)nc2ccccc12	-3.6%	.	.	-6.3%	2.82µM*	.
SMILES	IMPase Li cell	IMPase inh	PNC assembly inh	ALDH1A1 block	HPGD inh	ALOX12 inhib
CCOC(=O)C1CCN(Cc2cccc(OC)c2)CC1	3.7%[38.3 µM]	2.8	2.7	31.6µM*	-15.3%	3.3%
O=C(NNS(=O)(=O)c1ccc(Br)cc1)c1sccc1-n1cccc1	-3.6%	.	.	-15.5%	.	.
Cn1c(CN2CCCC(C(=O)c3ccc4c(c3)OCO4)C2)nc2ccccc21 (stereo unspecified)	22.8%	.	.	28.2µM*	.	.
CCc1cc2c(NCC3CCCO3)ncnc2s1 (stereo unspecified)	10.1%[38.3 µM]	12.1	10.8	?	14.1µM*	1.0%
Cc1ccc(S(=O)(=O)Nc2ccc(NC(=O)/C=C/C(=O)O)cc2)cc1	4.6%	.	.	35.5µM*	.	.
Cc1cc(Cl)ccc1OCCCC(=O)N1CCCCC1	8.9%[38.3 µM]	1.0	-8.8	-13.7%	6.31µM*	-1.2%
C[C@H](Cc1ccccc1)Nc1ncnc2c1ncn2[C@@H]1O[C@H](CO)[C@H](O)[C@H]1O	6.9%	.	.	26.1%	?	.
CO/N=C1\CN(c2nc3c(cc2F)c(=O)c(C(=O)O)cn3C2CC2)CC1CN (stereo unspecified)	17.1%	.	.	-8.3%	-25.0%	3.5%
COc1ccc(/C=C2\SC(=O)N=C2N)cc1	-2.3%	.	-104.5*	-3.3%	-20.1%	-0.4%
CCNc1ncc2nc(C)c(=O)n(C)c2n1	-6.7%	.	.	?	.	.
CCN(CC)S(=O)(=O)c1ccc(NC(=O)COC(=O)CNS(=O)(=O)/C=C/c2ccccc2)cc1	-8.5%	.	24.3	1µM*	-15.3%	5.5%
Cc1cccn2c(CN(C)CCC3CCCCO3)c(C(=O)N3CCCCC3)nc12 (stereo unspecified)	24.9%	.	.	3.16µM*	.	.
Cn1c(=O)[nH]c(=O)c2c1nc(NCCCn1ccnc1)n2Cc1ccccc1	26.3%[38.3 µM]	-2.5	-102.3*	-3.7%	-13.1%	0.2%
O=C(CC1OC(=O)c2ccccc21)Nc1ccccc1N1CCOCC1 (stereo unspecified)	4.9%[38.3 µM]	-3.2	?	-6.9%	-2.7%	-0.8%
Cc1ccc(-c2nc(N3CCCC(C)C3)c3ccccc3n2)cc1 (stereo unspecified)	.	3.9	.	.	.	.
Cc1nc(N(C)C)c2sc(=S)n(Cc3ccccc3)c2n1	-11.1%	.	.	6.31µM*	.	.
COc1cc2c(cc1OC)CN(C(=O)c1ccco1)CC2	7.8%	.	.	14.1µM*	.	.
CN(C)S(=O)(=O)Oc1cccc(C(=O)Nc2ccc(Cl)cc2)c1	16.1%[38.3 µM]	9.3	19.4	15.8µM*	-17.2%	-18.6%

Assay outcomes from PubChem.
